This passage reports growth results from PubChem BioAssay (NCI).

The structures appear in SMILES notation. About 83,000 compounds went through this panel and 20% of them were active in at least one assay; those are over-represented in the sample as a whole.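 Compound tested at a single concentration for 48 hours in 96-well plates; a percent growth value below 10 was scored as active.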 A number with no mark means an inactive call. Calls of active or inactive are those of the source.

Among the test systems are DU-145 prostate; K-562 leukemia; MALME-3M melanoma; MDA-MB-231 breast; RXF 393 renal; SF-268 CNS; SF-295 CNS; SF-539 CNS; UACC-257 melanoma; M14 melanoma; HCT-15 colon; HT29 colon; SNB-75 CNS; SNB-19 CNS; U251 CNS; PC-3 prostate; SK-MEL-5 melanoma; UACC-62 melanoma; LOX IMVI melanoma; SK-MEL-28 melanoma.
What all share (assay): NCI-60 one-dose screen, 48 h (100 = growth as untreated, 0 = no growth, -100 = all killed)
Holding throughout (conditions): 10 µM unless noted

For the compound `COc1ccc2sc3c(NCCO)nc4ccccc4c3c(=O)c2c1`, the growth in the assay on DU-145 prostate was 106%; with K-562 leukemia, 76.7%; in the assay with MALME-3M melanoma it was 104%; in the assay with MDA-MB-231 breast, 85.3%; in the assay on RXF 393 renal, 104%; in the assay on SF-268 CNS it was 100%. In addition, the growth in the assay with SF-295 CNS was 100%; in the assay on SF-539 CNS it was 86.1%; with UACC-257 melanoma it was 109%; with M14 melanoma, 104%; with HCT-15 colon, 81%; in the assay on HT29 colon it was 101%. The growth with SNB-75 CNS is 103%; in the assay on SNB-19 CNS it was 95.4%; in the assay on U251 CNS it was 93.1%; in the assay on PC-3 prostate, 91.4%; with SK-MEL-5 melanoma it was 93.7%; in the assay on UACC-62 melanoma it was 94.5%. In addition, the growth in the assay with LOX IMVI melanoma was 88%; in the assay on SK-MEL-28 melanoma, 122%.
For `COC(=O)Nc1ccc(-c2nc(-c3cccc(OC)c3)c(-c3ccnc(Br)c3)[nH]2)cc1`, the growth was 81.4% with DU-145 prostate; 13.8% in the assay with K-562 leukemia; 66.7% in the assay with MALME-3M melanoma; 65.3% in the assay on MDA-MB-231 breast; -12.2% (active) in the assay with RXF 393 renal; 76% in the assay on SF-268 CNS. In addition, the growth in the assay with SF-295 CNS was 9.58% (active); in the assay with SF-539 CNS, 51.6%; in the assay with UACC-257 melanoma it was 71.7%; in the assay with M14 melanoma it was 42.5%; with HCT-15 colon it was 17.8%; in the assay on HT29 colon, 50.5%. The growth with SNB-75 CNS is 37.5%; with SNB-19 CNS, 61.6%; in the assay with U251 CNS, 51.5%; with PC-3 prostate, 34%; in the assay with SK-MEL-5 melanoma, 50.2%; with UACC-62 melanoma it was 47.2%. The growth in the assay on SK-MEL-28 melanoma is 62.3%.
Consider `NCCCNc1nc2ccccc2c2c(=O)c3cccc(F)c3sc12`, for which the growth in the assay on DU-145 prostate is 12.6%; in the assay with K-562 leukemia it was -28.2% (active); in the assay on MALME-3M melanoma it was 80%; in the assay with MDA-MB-231 breast, 6.07% (active); with RXF 393 renal, 52.4%; with SF-268 CNS it was 45.9%. The growth in the assay on SF-295 CNS is 72.8%; in the assay on SF-539 CNS it was 44.2%; in the assay on UACC-257 melanoma, 93.5%; in the assay on M14 melanoma, 10%; with HCT-15 colon, 9.25% (active); with HT29 colon it was -14.1% (active). In addition, the growth is 42.7% with SNB-75 CNS; 44% in the assay with SNB-19 CNS; 28.5% in the assay on U251 CNS; 48.5% in the assay with PC-3 prostate; 72.9% in the assay with SK-MEL-5 melanoma; 75.9% in the assay on UACC-62 melanoma. In addition, the results for the growth in the assay with LOX IMVI melanoma and in the assay on SK-MEL-28 melanoma were -96.8% (active) and 85.1%, respectively.
Consider `N/C(=N\c1nc2ccccc2s1)NC(=O)Nc1cccc2ccccc12`, for which the growth is 23.2% in the assay with DU-145 prostate; 9.12% (active) in the assay with K-562 leukemia; 59.7% in the assay on MALME-3M melanoma; 52% in the assay with MDA-MB-231 breast; -2.29% (active) in the assay with RXF 393 renal; 56.4% in the assay on SF-268 CNS. The growth is 33.3% with SF-295 CNS; -21% (active) in the assay with SF-539 CNS; 67.4% in the assay on UACC-257 melanoma; 5.44% (active) in the assay with M14 melanoma; 18.9% in the assay with HCT-15 colon; 6.2% (active) in the assay with HT29 colon. Further, the growth in the assay on SNB-75 CNS is 5.83% (active); in the assay with SNB-19 CNS, 34.8%; with U251 CNS, 14.4%; with PC-3 prostate it was 23.5%; in the assay on SK-MEL-5 melanoma, 14%; in the assay with UACC-62 melanoma, 29.2%. For the same compound, the results for the growth in the assay with LOX IMVI melanoma and in the assay with SK-MEL-28 melanoma were 41.5% and 65.3%, respectively.
As to `Cc1c(C(=O)NCCN2CCOCC2)cn2ncnc(Oc3ccc(NC(=O)Nc4ccc(Cl)c(C(F)(F)F)c4)cc3)c12`, the growth was 42.3% in the assay on DU-145 prostate; 4.96% (active) in the assay on K-562 leukemia; -4.42% (active) in the assay on MALME-3M melanoma; 7.21% (active) in the assay on MDA-MB-231 breast; -26.8% (active) in the assay with RXF 393 renal; 29% in the assay with SF-268 CNS. The growth in the assay on SF-295 CNS was -29.3% (active); in the assay with SF-539 CNS, -2.93% (active); in the assay with UACC-257 melanoma it was 24.3%; in the assay with M14 melanoma, 3.71% (active); in the assay with HCT-15 colon it was 21.8%; with HT29 colon, 7.93% (active). Besides, the growth in the assay on SNB-75 CNS was 22.4%; in the assay with SNB-19 CNS, 20%; with U251 CNS, 14.5%; with PC-3 prostate, 11.4%; in the assay on SK-MEL-5 melanoma it was 6.48% (active); with UACC-62 melanoma it was 14.8%. Besides, the growth in the assay on SK-MEL-28 melanoma is 16.1%.
`Cc1cccc(NC2=C(Cl)C(=O)c3nc(C)ccc3C2=O)c1`: the growth in the assay with DU-145 prostate is -80.2% (active); with K-562 leukemia, 2.91% (active); in the assay on MALME-3M melanoma, -75.3% (active); in the assay with MDA-MB-231 breast it was -75.1% (active); in the assay on RXF 393 renal it was -19.8% (active); with SF-268 CNS, 58.2%. For the same compound, the growth with SF-295 CNS is 12.7%; with SF-539 CNS, -79% (active); with UACC-257 melanoma, -80.2% (active); with M14 melanoma, -45% (active); in the assay with HCT-15 colon, -54.8% (active); with HT29 colon, 115%. Moreover, the growth in the assay with SNB-75 CNS was -64.9% (active); in the assay on SNB-19 CNS, 23.7%; in the assay with U251 CNS it was 32.8%; in the assay with PC-3 prostate it was 24.6%; with SK-MEL-5 melanoma, -93% (active); in the assay on UACC-62 melanoma it was -67% (active). Besides, the growth in the assay on SK-MEL-28 melanoma is -54.5% (active).
Take `CCOC(=O)C1=C(N)Oc2c(sc3c(C)cccc23)C1c1ccc(Cl)cc1` (stereo unspecified): the growth in the assay with DU-145 prostate was 21.6%; in the assay with K-562 leukemia, 9.65% (active); in the assay on MALME-3M melanoma, 36.1%; in the assay on MDA-MB-231 breast, 49.8%; in the assay with RXF 393 renal, -7.89% (active); with SF-268 CNS, 55.5%. Besides, the growth is 4.92% (active) in the assay with SF-295 CNS; 6.36% (active) in the assay with SF-539 CNS; 63.4% with UACC-257 melanoma; 20.6% in the assay on M14 melanoma; 15% in the assay on HCT-15 colon; 14.8% in the assay on HT29 colon. Further, the growth is -9.45% (active) in the assay with SNB-75 CNS; 28.1% in the assay with SNB-19 CNS; 31.7% with U251 CNS; 16.6% in the assay with PC-3 prostate; 39.5% in the assay with SK-MEL-5 melanoma; 12.1% in the assay on UACC-62 melanoma. Besides, the growth with LOX IMVI melanoma is 36.2%; in the assay on SK-MEL-28 melanoma, 53.6%.
Turning to `Cc1cc(O)c(C2=NN(c3ccc(S(N)(=O)=O)cc3)C(c3ccccc3O)C2)cc1Cl` (stereo unspecified), the growth was 1.2% (active) in the assay on DU-145 prostate; -36.6% (active) in the assay on K-562 leukemia; 21.8% in the assay on MALME-3M melanoma; 4.16% (active) with MDA-MB-231 breast; -10.3% (active) in the assay with RXF 393 renal; 10.8% with SF-268 CNS. Also, the growth was 58.5% in the assay on SF-295 CNS; -21.2% (active) in the assay on SF-539 CNS; 66.5% with UACC-257 melanoma; -68.5% (active) in the assay on M14 melanoma; 17.5% with HCT-15 colon; -18.4% (active) with HT29 colon. Also, the growth in the assay on SNB-75 CNS was 41.5%; in the assay with SNB-19 CNS, 65.4%; in the assay on U251 CNS, 2.38% (active); in the assay on PC-3 prostate, 9.8% (active); in the assay with SK-MEL-5 melanoma it was 36.8%; in the assay on UACC-62 melanoma, 21.3%. In the assay on SK-MEL-28 melanoma, the growth was 53.9%.
